HPGD block = qHTS Assay for Inhibitors of HPGD (15-Hydroxyprostaglandin Dehydrogenase). 15-hydroxyprostaglandin dehydrogenase [NAD(+)] (Homo sapiens), P15428. AID 894, 2007. Potency, µM, for inactives: at the highest dose activity change, negative = inhibition, actives largely listed as inhibitors. actives 4.3% (n = 150,000). purified HPGD, NADH fluorescence kinetic, PGE2 substrate
Target sequence (P15428 whole entry, looked up): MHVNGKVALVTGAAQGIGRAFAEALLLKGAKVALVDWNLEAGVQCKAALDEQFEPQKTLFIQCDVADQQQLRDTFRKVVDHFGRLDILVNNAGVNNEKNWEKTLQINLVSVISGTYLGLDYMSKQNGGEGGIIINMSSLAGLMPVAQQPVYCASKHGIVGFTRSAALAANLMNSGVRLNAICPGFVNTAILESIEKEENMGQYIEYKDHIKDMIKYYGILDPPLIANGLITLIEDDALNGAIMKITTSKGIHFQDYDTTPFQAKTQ
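NADH formation kinetics: reaction with 30 uM PGE2 and 1 mM NAD+ (final), 20 nM enzyme, Tris-HCl pH 8 with Tween 20, after 15 min compound preincubation at room temperature. Fluorescence change, last versus first of five reads.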
Tau fluor counter = Counterscreen qHTS for Inhibitors of Tau Fibril Formation, Fluorescence Polarization; tau K18 P301L Alexa594 fluorescence, heparin fibrillization; actives 0.93% (n = 280,000); Potency, µM (titrated, usually from 57.7 µM), without a hit: at the top dose activity change, negative = decrease; active = well fitted curve in the direction sought with a large enough effect; inconclusive = small, poorly fitted or top-dose-only effect, or another doubt; inactive = no such curve, though single readings can be large; an effect the other way counts as inactive or inconclusive; also: nearly all actives have a fitted effect of over 55% in size
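Human tau K18 P301L (15 uM unlabeled, 0.24 uM Alexa 594-labeled) in 100 mM sodium acetate pH 7 with 20 uM heparin, 6 hr at 37 C. ThT 30 uM added, 1 hr ambient; Alexa 594 FP and total fluorescence read at 555/632 nm.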
KDM4E inh = qHTS Assay for Inhibitors of Human Jumonji Domain Containing 2E (JMJD2E). Potency, µM (highest dose often 57.1 µM), without a hit: at the top dose activity change, negative = inhibition, actives largely listed as inhibitors. JMJD2E catalytic domain, FDH-coupled NADH fluorescence (FDH is formaldehyde dehydrogenase). Lysine-specific demethylase 4E (Homo sapiens), B2RXH2. actives 1.6% (n = 230,000);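 also: 0% = wells with enzyme and -100% = buffer wells without enzyme; nearly all actives have a fitted effect of over 50% in size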
Tau ThT inhib = qHTS for Inhibitors of Tau Fibril Formation, Thioflavin T Binding; Microtubule-associated protein tau (Homo sapiens), P10636; recombinant tau K18 P301L, heparin-induced fibrillization, ThT fluorescence; Potency, µM (series often up to 57.4 µM), for the others: top-dose activity, negative = inhibition, hits mostly inhibitors; actives 2.1% (n = 270,000); AID 1460, 2008; active = well fitted curve in the direction sought with a large enough effect; inconclusive = small, poorly fitted or top-dose-only effect, or another doubt; inactive = no such curve, though single readings can be large; an effect the other way counts as inactive or inconclusive; also: nearly all actives have a fitted effect of over 55% in size
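Using a mix of unlabeled (15 uM) and Alexa 594-labeled (0.24 uM) tau K18 P301L, heparin-triggered fibrillization over 6 hr at 37 C was scored by ThT fluorescence.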
Tau FP inhib = qHTS for Inhibitors of Tau Fibril Formation, Fluorescence Polarization | Microtubule-associated protein tau (Homo sapiens), P10636 | K18 P301L tau heparin fibrillization, Alexa594 FP, 6 h | Potency, µM (doses to about 57.7 µM), for the others: top-dose activity, negative = inhibition, hits mostly inhibitors | actives 0.39% (n = 280,000) | AID 1468, 2008; active = well fitted curve in the direction sought with a large enough effect; inconclusive = small, poorly fitted or top-dose-only effect, or another doubt; inactive = no such curve, though single readings can be large; an effect the other way counts as inactive or inconclusive; also: nearly all actives have a fitted effect of over 55% in size
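Human K18 P301L fragment (15 uM unlabeled plus 0.24 uM Alexa 594-labeled) in 100 mM sodium acetate pH 7 with compound, aggregation induced by 20 uM heparin for 6 hr at 37 C. ThT (30 uM) added for 1 hr, then Alexa 594 FP read.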
ALDH1A1 block = qHTS Assay for Inhibitors of Aldehyde Dehydrogenase 1 (ALDH1A1); Aldehyde dehydrogenase 1A1 (Homo sapiens), P00352; Potency, µM (highest dose often 75.3 µM), for inactives: at the highest dose activity, negative = inhibition, hits mostly inhibitors; actives 7.3% (n = 220,000); Purified ALDH1A1, NADH fluorescence, propionaldehyde substrate;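 also: plate controls were no enzyme wells and a reference inhibitor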
Target sequence (P00352 whole entry, looked up): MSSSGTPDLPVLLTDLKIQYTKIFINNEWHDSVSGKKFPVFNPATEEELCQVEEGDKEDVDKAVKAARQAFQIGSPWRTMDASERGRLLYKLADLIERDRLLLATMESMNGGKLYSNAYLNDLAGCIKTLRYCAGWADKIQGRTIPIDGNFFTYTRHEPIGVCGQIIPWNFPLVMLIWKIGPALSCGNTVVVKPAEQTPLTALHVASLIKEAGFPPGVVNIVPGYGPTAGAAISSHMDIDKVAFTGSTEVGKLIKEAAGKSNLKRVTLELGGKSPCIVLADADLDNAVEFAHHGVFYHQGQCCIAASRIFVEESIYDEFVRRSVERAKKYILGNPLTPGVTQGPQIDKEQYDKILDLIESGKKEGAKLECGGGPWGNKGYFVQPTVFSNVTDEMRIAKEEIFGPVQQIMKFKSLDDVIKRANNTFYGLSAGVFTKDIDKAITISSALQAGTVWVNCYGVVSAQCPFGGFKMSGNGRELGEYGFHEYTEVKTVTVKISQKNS
* = called active by the depositor; [ ] = remark or other dose. In the library only some 9.9% were active in any assay of this set; here they are far more common. Unless noted, calls follow the shape of the dose curve; as a rule, active = well fitted inhibition curve with a large enough effect (not every such curve was filed as active); inconclusive = small, poorly fitted or top-dose-only effect, or another doubt; inactive = no such curve, though single readings can be large or run the other way. Unless noted, % is scaled to controls: 0 for no effect and ±100 for the full control effect; potency is read from the fitted curve at half-maximal effect.

NC(=O)/C=C\C(=O)Nc1cccc(C(F)(F)F)c1 was read as HPGD block -25.6%, Tau fluor counter -5.7%, KDM4E inh 1.5%, Tau ThT inhib inconclusive, Tau FP inhib 0.0% and ALDH1A1 block 2.82µM*.
For CCOC(=O)c1nc(Nc2ccc(C(=O)O)cc2)c2ccccc2n1 the results were Tau fluor counter -8.4%, KDM4E inh -9.1%, Tau ThT inhib -10.2%, Tau FP inhib -6.2% and ALDH1A1 block -4.6%.
Screening Cc1ccc(C(C(=O)NC2CCCC2)N(Cc2ccc(F)cc2)C(=O)c2csnn2)o1 (stereo not given) returned HPGD block -6.3%, Tau fluor counter -8.5%, KDM4E inh 3.2%, Tau ThT inhib -4.4%, Tau FP inhib -0.9% and ALDH1A1 block 14.1µM*.
`O=C(Cn1nc2ccccc2n1)N/N=C/c1ccc(F)cc1` gave KDM4E inh 11.6%.
Screening CC(=O)Nc1ccc(S(=O)(=O)Nc2ccc([N+](=O)[O-])cc2)cc1 returned HPGD block 22.4µM*, Tau fluor counter -12.3%, KDM4E inh inconclusive, Tau ThT inhib -10.5%, Tau FP inhib -0.9% and ALDH1A1 block inconclusive.
`CC1=C(C(=O)Nc2ccccn2)C(c2ccccc2Cl)NC(=S)N1` (stereo not given) gave Tau fluor counter -10.0%, KDM4E inh -10.8%, Tau ThT inhib -8.3%, Tau FP inhib -14.0% and ALDH1A1 block 2.51µM*.
For CCOC(=O)Cn1cc(/C=C/[N+](=O)[O-])c2ccccc21 the results were Tau fluor counter 0.5%, KDM4E inh -4.6%, Tau ThT inhib inconclusive, Tau FP inhib 3.1% and ALDH1A1 block inconclusive.
CC(C)(C)c1ccc(O)c(CN(Cc2cc(C(C)(C)C)ccc2O)c2ccccc2)c1 was read as HPGD block -9.6% and ALDH1A1 block 8.1%[13.5 µM].
`O=C(c1ccccc1)c1ccc(N2CCOCC2)c(NC(=O)c2ccco2)c1` gave HPGD block -17.4%, Tau fluor counter -20.3%, KDM4E inh -1.1%, Tau ThT inhib -12.0%, Tau FP inhib 0.5% and ALDH1A1 block 31.6µM*.
For Cc1ccc(C(=O)Oc2ccccc2N2C(=O)C3C4CCC(C4)C3C2=O)cc1 (stereo not given) the results were HPGD block 1.8%, Tau fluor counter -5.9%, KDM4E inh 0.1%, Tau ThT inhib 0.3%, Tau FP inhib -2.9% and ALDH1A1 block inconclusive.
For Cc1cccc(N=Nc2cnc(N)s2)c1 the results were Tau fluor counter inconclusive, KDM4E inh -0.6%, Tau ThT inhib 5.01µM*, Tau FP inhib 4.9% and ALDH1A1 block -6.4%.
`Nc1nnnn1CC(=O)N/N=C/c1cc([N+](=O)[O-])ccc1O` gave Tau fluor counter -3.7%, KDM4E inh 7.94µM*, Tau ThT inhib -15.5%, Tau FP inhib 0.9% and ALDH1A1 block inconclusive.
CCOc1ccc(S(=O)(=O)N2CCN(c3ccccc3)CC2)c2cccnc12 was read as HPGD block -27.1%, Tau fluor counter -8.0%, KDM4E inh 1.6%, Tau ThT inhib -4.3%, Tau FP inhib 7.7% and ALDH1A1 block 28.2µM*.
For CCCCN(CC)C(=O)c1ccc2c(c1)NC(=O)c1ccccc1S2 the results were Tau fluor counter -19.7%, Tau ThT inhib -16.6% and Tau FP inhib -1.4%.
Cc1cccc(/C=C/C(=O)c2cc(Br)ccc(=O)c2O)c1 was read as HPGD block -26.1%, Tau fluor counter inconclusive, KDM4E inh inconclusive, Tau ThT inhib 14.1µM*, Tau FP inhib inconclusive and ALDH1A1 block 20µM*.
CSc1ccc(CCNC(=O)c2ccc(-n3c(C)cc4c3CCC(C)C4)cc2)cc1 (stereo not given) was read as Tau fluor counter -6.5%, Tau ThT inhib -14.8% and Tau FP inhib -11.5%.
Nc1cc(C(=O)O)[nH]c(=O)n1 was read as HPGD block -9.4% and ALDH1A1 block 5.0%[13.5 µM].
CCN(CC)C(=O)C1CCCN(c2ccc([N+](=O)[O-])cc2[N+](=O)[O-])C1 (stereo not given) was read as Tau fluor counter 3.3%, KDM4E inh -23.3%, Tau ThT inhib -13.5%, Tau FP inhib 9.4% and ALDH1A1 block -5.6%.
Screening O=C(Nc1ccc2c(c1)CCCN2C(=O)c1cccs1)c1ccc(F)c(F)c1 returned Tau fluor counter inconclusive, Tau ThT inhib -5.2% and Tau FP inhib -2.5%.
COc1ccc(N/C=C2\CCc3ccccc3C2=O)cc1 was read as Tau fluor counter 28.2µM*[quencher], KDM4E inh 3.8%, Tau ThT inhib 0.891µM*, Tau FP inhib -14.7% and ALDH1A1 block inconclusive.
O=C(NC(=O)c1ccccc1)OCCN1C(=O)c2ccccc2C1=O was read as Tau fluor counter -5.4%, KDM4E inh 0.6%, Tau ThT inhib 0.0%, Tau FP inhib 1.7% and ALDH1A1 block -11.2%.
`COC(=O)C1=C(C)N(Cc2ccco2)C(=O)/C1=C\c1ccc([N+](=O)[O-])cc1` gave Tau fluor counter inconclusive, KDM4E inh inconclusive, Tau ThT inhib 12.6µM*, Tau FP inhib inconclusive and ALDH1A1 block 15µM*.
`COc1cccc(N2CCN(C(=O)Cn3ncc4c(=O)oc5ccccc5c43)CC2)c1` gave Tau fluor counter -17.7%, Tau ThT inhib inconclusive and Tau FP inhib -1.9%.
`Cc1cc(C)cc(NC(=O)C(Cc2ccccc2)NS(=O)(=O)c2ccc3c(c2)CCC(=O)N3)c1` (stereo not given) gave Tau fluor counter -9.7%, Tau ThT inhib 2.4% and Tau FP inhib -8.0%.
For COC(=O)C1=C(C(=O)OC)[C@@H]2N(Cc3ccccc3)c3ccccc3[C@@]23C[C@@H](CO)N(C(=O)NC2CCCC2)C3=N1 the results were Tau fluor counter -5.9%, KDM4E inh 7.1%, Tau ThT inhib -1.3% and Tau FP inhib 5.3%.
For Cc1ccc(NC(=O)CN(C)CC(=O)Nc2ccccc2-c2ccccc2)cc1 the results were Tau fluor counter -7.4%, KDM4E inh -3.8%, Tau ThT inhib -4.7%, Tau FP inhib -2.6% and ALDH1A1 block 14.1µM*.
